This note sets out measurements from PubChem BioAssay (Tox21).

Structures are written as SMILES. Records with an inconclusive call do not appear. Activity calls are given as the source filed them. Calls follow the shape of the dose curve; as a rule, active = well fitted inhibition curve with a large enough effect in the signal ratio in the repeat runs (not every such curve was filed as active); inconclusive = weak or mixed curves, or effect the other way; inactive = no such curve, though single readings can be large or run the other way; the % refers to the signal ratio.
% is scaled to controls: 0 for no effect and ±100 for the full control effect; potency is read from the fitted curve at half-maximal effect.

The target in the test is Estrogen receptor beta (Homo sapiens) (UniProt Q92731). Briefly: qHTS assay to identify small molecule antagonists of the estrogen receptor beta (ER-beta) signaling pathway (AID 1259378). Particulars: ER-beta-UAS-bla HEK293T, beta-lactamase FRET ratio, 16 h; series mostly up to 92.4 µM; activity, negative = inhibition: at the top concentration. The text has this: National Center for Advancing Translational Sciences [NCATS]
Chain of Estrogen receptor beta (Homo sapiens) (Q92731 whole entry, looked up): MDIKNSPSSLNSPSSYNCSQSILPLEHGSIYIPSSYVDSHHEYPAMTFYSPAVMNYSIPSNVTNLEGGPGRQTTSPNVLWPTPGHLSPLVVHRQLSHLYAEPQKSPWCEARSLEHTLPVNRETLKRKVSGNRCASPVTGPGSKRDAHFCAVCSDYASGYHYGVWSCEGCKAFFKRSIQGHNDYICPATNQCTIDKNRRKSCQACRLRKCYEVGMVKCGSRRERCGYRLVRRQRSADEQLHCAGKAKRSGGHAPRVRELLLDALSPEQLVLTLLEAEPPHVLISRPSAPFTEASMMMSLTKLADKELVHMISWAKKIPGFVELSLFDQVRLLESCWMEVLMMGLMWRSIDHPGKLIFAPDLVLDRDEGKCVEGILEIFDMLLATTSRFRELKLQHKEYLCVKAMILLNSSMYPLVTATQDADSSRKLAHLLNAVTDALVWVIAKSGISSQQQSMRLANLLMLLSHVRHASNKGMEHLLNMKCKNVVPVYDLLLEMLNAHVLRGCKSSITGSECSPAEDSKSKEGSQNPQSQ
NIH Chemical Genomics Center [NCGC]
U.S. Environmental Protection Agency [EPA]
National Institutes of Environmental Health Sciences [NIEHS]
National Toxicology Program [NTP]
U.S. Food and Drug Administration [FDA]
Estrogen receptor (ER), a nuclear hormone receptor, plays an important role in development, metabolic homeostasis and reproduction. Two subtypes of ER, ER-alpha and ER-beta, have similar expression patterns with some uniqueness in both types. Endocrine disrupting chemicals (EDCs) and their interactions with steroid hormone receptors like ER causes disruption of normal endocrine function. To identify the compounds that inhibit ER signaling, an ER-beta-UAS-bla GripTite cell line (Life Technologies, Madison, WI, USA) containing a beta-lactamase reporter gene under the control of an UAS response element was used to screen Tox21 10K compound library.
Tox21 Assay Protocol Summary:
ER-beta-UAS-bla HEK293T cells were dispensed at 2,000 cells/4 uL of assay medium containing 2% charcoal stripped FBS per well into black wall/clear-bottom 1536-well plates using a Multidrop Combi (ThermoFisher Scientific, Waltham, MA) dispenser. After the assay plates were incubated at a 37C and 5% CO2 for 6 hr, 23 nL of compounds dissolved in DMSO, positive controls or DMSO only was transferred to the assay plate by a Pintool station (Kalypsys, San Diego, CA), followed by addition of 1 uL (1nM as final concentration) of 17-beta-estradiol (E2) in assay medium using a BioRAPTR FRD (Flying Reagent Dispenser, Aurora Discovery, San Diego, CA). The plates were incubated at 37C and 5% CO2 for 16 hr. Then 1 uL of LiveBLAzerTM B/G FRET substrate was added using a Flying Reagent Dispenser, the plates were incubated at room temperature for 2 hours, and fluorescence intensity was measured by an Envision plate reader (PerkinElmer, Shelton, CT).
A general note: In qHTS, concentration-response curves come from the screen itself.
Take `CCO[Si](CCCCl)(OCC)OCC`: the “activity, negative = inhibition” value was -2.01% (inactive).
In the case of `CN1Cc2cc(C(=O)N3CCC(C4CCNCC4)CC3)ccc2NC(CC(=O)O)C1=O` (stereo not given), the “activity, negative = inhibition” value is 17.3% [at 42.5 µM] (inactive).
For `CCCCOC(=O)CCCCCCCC(=O)OCCCC`, the “activity, negative = inhibition” value is -8.01% (inactive).
Same read-out and setting: in the case of `Cc1c(N)cccc1[N+](=O)[O-]` it was -22.4% (inactive); in that of `CC(C)(O)c1ccc(CNC(=O)c2cccnc2Oc2ccc(F)cc2)cc1`, -15.4% (inactive); in that of `COC(C)(C)CCO`, -6.6% (inactive).
Still for that read-out and setting: next, `CN(C)CCN(Cc1ccccc1)c1ccccn1`: -3.03% [at 42.5 µM] (inactive); `NC(N)=NCCC[C@H](N)C(=O)O`: 14.4% [at 8.39 µM] (inactive); `Nc1cccc([N+](=O)[O-])c1`: -0.0684% (inactive).
In the case of `CN1CCN(C(c2ccccc2)c2ccccc2)CC1`, the “activity, negative = inhibition” value is -12% [at 42.5 µM] (inactive).
On the same count and under the same terms, in the case of `CCOCC(O)COc1ccc(NC(=O)CC[S+](C)C)cc1` (stereo not given) it was 13.9% [at 42.5 µM] (inactive); in that of `Nc1ccc([N+](=O)[O-])c(C(F)(F)F)c1`, -2.34% [at 42.5 µM] (inactive); in that of `C=CCOC(=O)CCC1CCCCC1`, -0.0459% (inactive).
Regarding `O=C1C(O)=C(O)C(=O)C(O)=C1O`, the “activity, negative = inhibition” value was 1.9% [at 42.5 µM] (inactive).
The same measure, in the same setting: next, `CCOC(=O)Cc1cccc2ccccc12`: 11.8% (inactive); `O=[N+]([O-])c1ccc2[nH]ncc2c1`: 6.47% (inactive).
For the molecule `C[N+]1(CC2COC(c3ccccc3)(C3CCCCC3)O2)CCCCC1` (stereo not given), the “activity, negative = inhibition” value is -0.933% [at 42.5 µM] (inactive).
Turning to `CC(CSC(=O)c1ccccc1)C(=O)N1C[C@@H](Sc2ccccc2)C[C@H]1C(=O)O` (stereo not given in full), the activity, negative = inhibition is -3.38% [at 19 µM] (inactive).
With `CC(=O)c1cccc([N+](=O)[O-])c1`, the “activity, negative = inhibition” value is 17.2% (inactive).
On the same count and under the same terms, in the case of `CCC(CC)Nc1ccc(C)c(C)c1` it was 7.68% (inactive); in that of `C[C@@H]1C[C@H]2O[C@@]3(O[C@@H]2C(C)(C)O)[C@H](O)[C@@]2(C)[C@@H]4CC[C@H]5C(C)(C)[C@@H](O[C@@H]6OC[C@@H](O)[C@H](O)[C@H]6O)CC[C@@]56C[C@@]46CC[C@]2(C)[C@@H]13`, 13% [at 42.5 µM] (inactive); in that of `CO[C@@H]1[C@H](OC(=O)/C=C/C=C/C=C/C=C/C(=O)O)CC[C@]2(CO2)[C@H]1[C@@]1(C)O[C@@H]1CC=C(C)C`, -21.4% (inactive).
For the molecule `C[N+](C)(C)CCOC(=O)CCC(=O)OCC[N+](C)(C)C`, the “activity, negative = inhibition” value is -1.12% [at 42.5 µM] (inactive).
For `O=[N+]([O-])c1cccc(S(=O)(=O)O)c1`, the Potency is 2.2 µM (active).
As to `CCOC(=O)COC(=O)c1cc(Oc2ccc(C(F)(F)F)cc2Cl)ccc1[N+](=O)[O-]`, the “activity, negative = inhibition” value was -24.5% (inactive).
`O=C(CS)Nc1ccccc1`: the “activity, negative = inhibition” value was -17.5% [at 42.5 µM] (inactive).
Still for that read-out and setting: in the case of `CCC(C)c1cc(C(C)(C)C)c(O)c(C(C)(C)C)c1` (stereo not given) it was 0.138% (inactive); in that of `Brc1c2ccccc2cc2ccccc12`, 0.0441% (inactive); in that of `Cc1cccc(C)c1NC(=O)CN(CC(=O)O)CC(=O)O`, 18% [at 42.5 µM] (inactive).
Regarding `Clc1ccc(Cn2c(CN3CCCC3)nc3ccccc32)cc1`, the Potency is 11.9 µM (active).
As to `O=C(O)c1ccc(S(=O)(=O)O)cc1C(=O)O`, the “activity, negative = inhibition” value was 3.95% (inactive).
Still for that read-out and setting: next, `COc1cc(Cl)ccc1Oc1ccc(Cl)cc1Cl`: 2.55% (inactive).
As for `CCCCC(=O)OCC(=O)[C@H]1[C@H](C)C[C@H]2[C@@H]3C[C@H](F)C4=CC(=O)C=C[C@]4(C)[C@@]3(F)[C@@H](O)C[C@@]21C`, the “activity, negative = inhibition” value was -1.48% [at 42.5 µM] (inactive).
In the case of `C=CCOc1ccccc1OCC(O)CNC(C)C` (stereo not given), the “activity, negative = inhibition” value was -1.26% [at 42.5 µM] (inactive).
For the molecule `COS(=O)(=O)C(F)(F)F`, the “activity, negative = inhibition” value was 20.8% (inactive).
Same read-out and setting: in the case of `CCCCCCCN` it was 3.08% (inactive); in that of `NCC(=O)CCC(=O)O`, 17.9% [at 42.5 µM] (inactive); in that of `CCNc1cc(O)ccc1C`, 1.47% (inactive).
Take `O=C(O)C1(C(=O)O)CCC1.[NH2-].[NH2-].[Pt+2]`: the “activity, negative = inhibition” value was 13.7% [at 42.5 µM] (inactive).
Still for that read-out and setting: in the case of `CCC(Cl)CCC(Cl)C(Cl)CC(Cl)C(Cl)C(Cl)CCl` (stereo not given) it was 6.35% (inactive).
